Screens: PubChem BioAssay, National Center for Advancing Translational Sciences (NCATS)
A selection: hits, their analogues and other compounds. The true share with any hit is near 9.3%.
FLuc counter – inhibits or activates purified firefly luciferase, miR-21 counter-screen; purified FLuc, Km substrates, luminescence inhibition; AID 588342; Potency, µM (doses to about 57.5 µM), for the others: top-dose activity change, negative = inhibition, hits mostly inhibitors; actives 6.9% (n = 360,000);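 also: plate controls were vehicle for no effect and reference inhibitor for full effect; nearly all actives have a fitted effect of over 55% in size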
Target sequence (P08659 whole entry, looked up): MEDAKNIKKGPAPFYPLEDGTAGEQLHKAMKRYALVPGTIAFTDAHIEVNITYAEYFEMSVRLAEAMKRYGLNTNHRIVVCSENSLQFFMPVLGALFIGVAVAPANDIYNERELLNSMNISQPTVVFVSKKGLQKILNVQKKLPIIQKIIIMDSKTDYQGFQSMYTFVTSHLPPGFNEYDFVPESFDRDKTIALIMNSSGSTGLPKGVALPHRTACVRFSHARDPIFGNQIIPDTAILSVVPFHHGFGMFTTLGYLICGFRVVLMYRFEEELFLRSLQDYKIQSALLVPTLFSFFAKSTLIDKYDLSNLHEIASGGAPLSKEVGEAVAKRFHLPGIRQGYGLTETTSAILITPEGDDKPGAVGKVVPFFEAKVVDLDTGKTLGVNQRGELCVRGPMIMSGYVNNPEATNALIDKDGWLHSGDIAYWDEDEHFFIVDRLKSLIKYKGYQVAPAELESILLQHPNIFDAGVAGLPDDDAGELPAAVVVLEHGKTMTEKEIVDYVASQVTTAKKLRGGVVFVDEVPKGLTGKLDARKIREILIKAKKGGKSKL
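Purified P. pyralis luciferase (10nM final) with 10uM D-luciferin and 10uM ATP (Km levels) in 50mM Tris acetate pH 7.5, 10mM Mg acetate, 0.01% Tween-20, 0.05% BSA; qHTS 6-point titration, ~60 µM downward; luminescence read.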
Rab9 promoter act – activators of Rab9 promoter | Potency, µM (highest dose often 9.22 µM), inactives show at the highest dose activation, negative = inhibition, most hits filed as activators | Huh7 Rab9 promoter-luciferase reporter, luminescence, 24 h | actives 2.8% (n = 320,000); also: % of control where 0% means no effect; nearly all actives have a fitted effect of over 60% in size
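Rab9 promoter-driven luciferase in stably transfected Huh7 cells; 1500 cells/well rested 2 h, exposed to compound in DMSO for 24 h at 37 °C, 5% CO2. Luminescence read 10 min after adding luciferase reagent at ambient temperature.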
SMN2 splice up – SMN2 splice variant enhancement; HEK293 SMN2-luciferase splicing reporter, luminescence, 30-36 h; Potency, µM (titrated, usually from 46.1 µM), inactives show top-dose activity change, positive = activation, most hits filed as activators; actives 2.8% (n = 210,000); also: % of control where 0% means no effect; nearly all actives have a fitted effect of over 55% in size
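qHTS luciferase splicing reporter: luminescence rises when SMN2 exon 7 is included in transfected HEK293 cells. Compound exposure lasted 30-36 h at 37C, with 4.5 mM final sodium butyrate as control, followed by a ONE-Glo read.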
NPC1 promoter act – activators of NPC1 promoter; Huh7 NPC1 promoter luciferase reporter, 24 h; Potency, µM (series often up to 9.22 µM), for the others: top-dose activation, most hits filed as activators; actives 2.4% (n = 320,000); also: % of control where 0% means no effect; nearly all actives have a fitted effect of over 60% in size
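Huh7 reporter cells (NPC1 promoter driving luciferase) are dosed with compound for 24 h at 37 °C, 5% CO2; luciferase detection reagent is then added and luminescence measured after 10 min at ambient temperature.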
ELG1 genotox – genotoxicity induction in ELG1-luciferase HEK293T cells; HEK293T ELG1-luciferase reporter, luminescence, 16 h; Potency, µM (series often up to 46 µM), inactives show top-dose activity change, positive = activation, hits mostly activators; actives 1.3% (n = 330,000); AID 504466; also: % of control where 0% means no effect; nearly all actives have a fitted effect of over 60% in size
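Cells (2,000/well) expressing the ELG1-luciferase fusion are dosed by pin tool and kept 16 hr at 37 °C, 5% CO2. Signal comes from ONE-Glo luciferase reagent after 30 min at room temperature.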
ELG1 DNA repair – inhibitors of ELG1-dependent DNA repair in HEK293T cells; actives 2.3% (n = 330,000); Potency, µM (highest dose often 46.1 µM), inactives show at the top dose activity change, negative = inhibition, most hits filed as inhibitors; HEK293T ELG1-luciferase reporter, luminescence, 16 h; DNA damage induced by 5-fluorouridine; also: % is scaled to controls: 0 for no effect and ±100 for the full control effect; nearly all actives have a fitted effect of over 55% in size
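5-Fluorouridine DNA damage + compound/DMSO, 2,000 cells/well, 16 h, 37 °C/5% CO2. ONE-Glo, 30 min RT, luminescence. Readout = decrease in reporter signal.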
Numbers without * were called inactive; ? = inconclusive; nt = no result shown; [ ] = remark or other dose. Calls follow the shape of the dose curve; as a rule, active = well fitted curve in the direction sought with a large enough effect; inconclusive = small, poorly fitted or top-dose-only effect, or another doubt; inactive = no such curve, though single readings can be large; an effect the other way counts as inactive or inconclusive. Potency is read from the fitted curve at half-maximal effect.

SMILES	FLuc counter	Rab9 promoter act	SMN2 splice up	NPC1 promoter act	ELG1 genotox	ELG1 DNA repair
Cn1c2ccccc2c2c(C(=O)N3CCC4(CC3)OCCO4)cn(C3CCCC3)c(=O)c21	6%	1%	16%	1%	-11%	?
Cn1cc2c([N+](=O)[O-])cc([N+](=O)[O-])cc2n1	-2%	6%	-7%	-1%	-8%	-15%
CCC(=O)Oc1ccc(C(=O)Nc2cccc(C(=O)c3ccccc3)c2)cc1	17µM*	2%	-25%	3%	-9%	-25%
O=C(NCCN1CCCCC1)c1ccc(Cl)nc1Cl	0%	10%	nt	-3%	4%	6%
Cc1ccc(N=Nc2cc(C)ccc2N)cc1	0.19µM*	0.32µM*	nt	0.5µM*	0.46µM*	?
CC(=O)N1N=C(c2cccnc2)CC1c1ccccc1O (stereo not given)	2%	2%	nt	-3%	1%	-1%
NS(=O)(=O)c1ccc(N=Nc2c(O)[nH]c(=S)[nH]c2=O)cc1	?	9%	nt	-1%	-3%	-43%
O=C(c1ccccc1)N1CCC2(CC1)OCCO2	1%	0%	nt	-4%	0%	1%
CN(C)c1ccc(NC(=O)c2sc3nc4c(cc3c2N)N2CCC4CC2)cc1	-8%	nt	0%	nt	nt	nt
C=CCc1ccc(OC(=O)NC2CCCCC2)c(OC)c1	11µM*	3.5µM*	nt	?	?	?
O=c1c2ccccc2nc(/C=C/c2ccccc2)n1-c1ccc(O)cc1	-2%	-1%	nt	-1%	-10%	?
Cc1ccc(-c2nn(Cc3ccccc3)cc2C=O)cc1C	27µM*	23%	6%	17%	1%	?
CS(=O)(=O)Nc1ccc(Cc2noc(-c3ccc4[nH]cc(CCN)c4c3)n2)cc1	-2%	-1%	-3%	0%	nt	nt
C=C1C(O)[C@@H]2O[C@]3(CC[C@H](/C=C/C(C)[C@@H]4CC(C)=CC5(O[C@H](C[C@@](C)(O)C(=O)O)CCC5O)O4)O3)CC[C@H]2O[C@@H]1C(O)CC(C)[C@H]1OC2(CCCCO2)CCC1C (stereo not given in full)	nt	nt	nt	nt	-11%	0.052µM*
CC1=NN(c2ccccc2)C(=O)C1/C=C1/C(=O)NC(=O)N(c2cc(C)cc(C)c2)C1=O (stereo not given)	17µM*	-7%	-5%	-6%	-1%	0%
O=C(C1CC(c2ccccc2O)=NO1)N1CCC2(CC1)OCCO2 (stereo not given)	11µM*	?	?	3.5µM*	16µM*	?
COc1ccc(CCC(=O)NCCc2cnc[nH]2)cc1	0%	6%	nt	-1%	-3%	13%
O=c1[nH]c(=S)[nH]c(O)c1N=Nc1ccc(OC(F)F)cc1	5.4µM*	2µM*	13µM*	?	?	?
CC(C)n1c(N2CCN(S(=O)(=O)c3cccc([N+](=O)[O-])c3)CC2)nc2ccccc21	3%	0%	nt	-7%	-6%	23µM*
CNC(=O)c1cccn(Cc2cc(C(F)(F)F)cc(C(F)(F)F)c2)c1=O	-5%	-11%	-68%	-8%	1%	6.5µM*
CCC(NC(=O)OC(C)(C)C)C(=O)Oc1cc(C)cc2oc(=O)c3c(c12)CCC3 (stereo not given)	10%	3%[1.84 µM]	-36%	-7%	-1%	-16%
COC(=O)C(O)(c1ccc(NC(=O)c2ccccc2)cc1)C(F)(F)F (stereo not given)	19µM*	?	nt	?	9%	?
COc1ccc(C(=O)Nc2sc3c(c2C(=O)O)CC(C)(C)OC3)cc1	17µM*	-8%	-36%	-1%	-7%	-11%
CCCc1nnc(NC(=O)CCC(=O)N2CCN(CCOC(c3ccccc3)c3ccccc3)CC2)s1	2%	-1%	-15%	-6%	-9%	?
O=C(O)Cn1cc(/C=C2\C(=O)NC(=O)N(Cc3ccco3)C2=O)c2ccccc21	17µM*	-2%	0%	-2%	-14%	10%
COc1ccc(C(=O)Nc2nnc(S(=O)(=O)N(CC(C)C)c3ccc(C)cc3)s2)cc1OC	8.5µM*	nt	nt	nt	nt	nt
